This is part of a sample that, as a whole, favours compounds with a hit. Of some 79,000 tested, about 15% had one in any assay. A number with no mark means an inactive call. Rule as the data show it: active = growth inhibition above about 70%; inactive = the rest.
Assay: NCI Yeast Anticancer Drug Screen. Data for the mlh1 rad18 strain (AID 175)
Settings: S. cerevisiae mlh1 rad18 strain growth inhibition; at 50.0 µM; stronger effect = higher value
Method in brief: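 A repair-deficient yeast strain is exposed to test compound, and growth is scored relative to vehicle-treated controls.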

| Structure (SMILES) | growth inhibition [%] |
| --- | --- |
| C#CCN(C)Cc1cc(OC)c(OC)c(OC)c1 | 14.4 |
| O=[N+]([O-])c1ccccc1Sc1ccc2c3c(cccc13)CN(CCCO)C2 | 50.9 |
| O=C1CC(C2OCOC3COCOC32)CC(=O)N1 (stereo not given) | -1.65 |
| CCCCCc1cc(O)cc2c1Oc1cc(O)cc(C(=O)CCCC)c1C(=O)O2 | -14.2 |
| Nc1ccc2ccc(S(=O)(=O)O)cc2c1 | -17.9 |
| CC1C(NNC(N)=O)Oc2cc3c(cc2C1c1ccccc1O)OCO3 (stereo not given) | -4.75 |
| CC(C)(CO)N=Cc1ccc(Cl)c(Cl)c1 | -24.6 |
| CC(=O)Oc1ncnc2c1cnn2C | -3.3 |
| CC1CCCCN1CCCO (stereo not given) | 17.4 |
| Nc1ccc(S(=O)(=O)Nc2nc3ccccc3nc2Nc2ccc(S(N)(=O)=O)cc2)cc1 | -13.6 |
| CCOC(=O)c1ccc(NC(=O)Nc2cc(Cl)ncn2)cc1 | -6.15 |
| COC(=O)CN1C(=O)OC(c2ccccc2)C1=O (stereo not given) | -13.4 |
| O=c1[nH]c2cc([N+](=O)[O-])ccc2nc1/C=C(\O)c1ccco1 | 22.1 |
| FC(F)(F)c1cccc(NC(=S)Nc2ccccc2S)c1 | 17 |
| O=C(O)CSc1c(Cl)c(=O)oc2ccc(Cl)cc12 | 43.9 |
| Cc1ccc2nc(-c3ccc(CSC(=N)N)cc3)oc(=O)c2c1 | 42 |
| CCN(CC)/[N+]([O-])=N/OC | 1.35 |
| CCCCCCCCCCCCCCCCOC(=O)c1cc([N+](=O)[O-])cc([N+](=O)[O-])c1Sc1ncnc2nc[nH]c12 | -32.2 |
| COC(=O)[C@H]1C=C[C@H](OC2OC(COC(C)=O)C(OC(C)=O)C(OC(C)=O)C2OC(C)=O)n2c(=O)n(-c3ccccc3)c(=O)n21 (stereo not given in full) | -48 |
| Cc1ccc(/C(O)=C/c2nc3ccc([N+](=O)[O-])cc3nc2/C=C(\O)c2ccc(C)cc2)cc1 | -14 |

| Structure (SMILES) | growth inhibition [%] |
| --- | --- |
| CCCCOCN1COCN(COCCCC)C1=O | 6.2 |
| CC1CCCC(C)C1O (stereo not given) | -14.1 |
| CS(=O)(=O)c1nc2ncnc(N)c2[nH]1 | -4.75 |
| NC1=Nc2ccccc2Sc2nncn21 | -4.35 |
| COc1c2cc(C(C)(C)C)cc1CSCc1cc(C(C)(C)C)cc(c1OC)CCCCC2 | -1.6 |
| NCCNC(=O)CCC(CN(CC(=O)O)CC(=O)O)N(CC(=O)O)CC(=O)O (stereo not given) | 42.7 |
| O=C(OCCSC(=S)N1CCCCC1)c1ccccc1 | -0.4 |
| Cc1ccccc1C(=O)c1ccc2ccccc2c1 | 25.4 |
| O=C1NCC2Cc3ccccc3C(c3ccccc3)=C12 (stereo not given) | -4.25 |
| O=C(O)c1cncc(C(=O)O)c1 | -24.6 |
| OC1CCC2CCCC2C1 (stereo not given) | -1.2 |
| O=C1CSC(c2ccc([N+](=O)[O-])cc2)N1c1nc(-c2ccc3c(c2)CCCC3)cs1 (stereo not given) | 31.5 |
| CC(=O)Oc1c(C)cc2c(c1C)C(C)(C)CN2C(=O)C(C)(C)C | 7.9 |
| CCC(Oc1ccc(OC)c2c1C(=O)CCC2)C(=O)O (stereo not given) | 7.55 |
| NC(=O)C(CC(=O)O)NC(=O)c1ccccc1 (stereo not given) | 10.1 |
| C=CCC(c1ccccc1)(c1ccccc1)c1ccccc1 | 8.25 |
| NC(Cc1ccc(S(=O)(=O)O)cc1)C(=O)NC(Cc1ccc(S(=O)(=O)O)cc1)C(=O)NC(Cc1ccc(S(=O)(=O)O)cc1)C(=O)O (stereo not given) | -8.2 |
| CCc1cc2c(c3c1CCCC3=O)CC1(C2)Cc2cc(CC)c3c(c2C1)C(=O)CCC3 | 4.5 |
| COC(=O)c1nn2c(=O)n(C(C)=O)c3ccccc3c2c1C(=O)OC | 24.6 |
| COC(=N)c1ncn(Cc2ccccc2)c1N | -37.3 |

From PubChem BioAssay (NCI)
